uPA surface inh: qHTS for Inhibitors of Cell Surface uPA Generation. cell surface uPA generation assay, qHTS. Potency, µM (doses to about 38.3 µM), inactives show at the top dose activity change, negative = inhibition, actives largely listed as inhibitors. 330,000 tested, 0.31% active. AID 540303, 2011; active means well fitted inhibition curve with a large enough effect; inconclusive means small, poorly fitted or top-dose-only effect; inactive means no such curve, though single readings can be large or run the other way; tested in mouse RAW 264.7 cells; further: potency means the concentration at half of the fitted maximal effect; on the % scale 0 is the no-effect control and ±100 the full control effect; nearly all actives have a fitted effect of over 55% in size
Nrf2 activator: qHTS of Nrf2 Activators. AREc32 ARE-luciferase reporter (MCF7-derived line), luminescence, 24 h. Potency, µM (series often up to 46.1 µM), without a hit: at the top dose activation, hits mostly activators. 410,000 tested, 0.31% active. AID 624171, 2012; further: potency means the concentration at half of the fitted maximal effect; % of control where 0% means no effect; nearly all actives have a fitted effect of over 65% in size
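Reporter line AREc32 (ARE-Fluc), seeded overnight in OPTI-MEM with 5% FBS; compound pin-transferred, 24 hr at 37 deg C, 5% CO2; luminescent read-out.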
IL2 activator: qHTS of IL-2 Activators. 360,000 tested, 0.065% active. activation, % (series mostly up to about 46 µM). AID 652025, 2013. IL-2 activation reporter assay, cell-based qHTS; stimulated with anti-CD3/CD4/CD28 beads; in transgenic mouse T cells; in the data active means activation above about 50%; inconclusive means mostly about 30% to 49%; further: 0% is about no effect
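Readout is EGFP and DsRed signal by fluorescent plate cytometry after 18 h at 37 degrees C. Transgenic mouse T cells (750/well) received compound for 60 min before bead stimulation (anti-CD3, anti-CD4, anti-CD28); memory T cells served as non-tolerant control.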
a7 integrin act: qHTS for Activators of Integrin-Mediated Alleviation for Muscular Dystrophy | AID 624291, 2012 | Potency, µM (top dose mostly 38.3 µM), for the others: at the top dose activation, usual class: activators | 350,000 tested, 0.064% active | alpha7betagal myoblasts, beta-gal FDG fluorescence, 48 h;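 further: potency means the concentration at half of the fitted maximal effect; 100% = response of the positive control SU9516; nearly all actives have a fitted effect of over 60% in size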
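alpha7betagal+/- myoblasts (passage 13, 250/well) treated 48 h at 37C with compounds at 1:260 dilution of DMSO stock. Lysed, then beta-galactosidase activity read as FDG fluorescence (ex 480/em 540) after 30 min, with pre-read for autofluorescence.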
12-LOX inh: Primary qHTS assay for inhibitors of human arachidonate 12S-lipoxygenase (ALOX12): Round 2; purified 12hLO, xylenol orange hydroperoxide absorbance; 580,000 tested, 1.1% active; Potency, µM (highest dose often 108 µM), for inactives: at the highest dose activity change, negative = inhibition, actives largely listed as inhibitors; Polyunsaturated fatty acid lipoxygenase ALOX12 (Homo sapiens), P18054; further: potency means the concentration at half of the fitted maximal effect; on the % scale 0 is the no-effect control and ±100 the full control effect
Target sequence (P18054 whole entry, looked up): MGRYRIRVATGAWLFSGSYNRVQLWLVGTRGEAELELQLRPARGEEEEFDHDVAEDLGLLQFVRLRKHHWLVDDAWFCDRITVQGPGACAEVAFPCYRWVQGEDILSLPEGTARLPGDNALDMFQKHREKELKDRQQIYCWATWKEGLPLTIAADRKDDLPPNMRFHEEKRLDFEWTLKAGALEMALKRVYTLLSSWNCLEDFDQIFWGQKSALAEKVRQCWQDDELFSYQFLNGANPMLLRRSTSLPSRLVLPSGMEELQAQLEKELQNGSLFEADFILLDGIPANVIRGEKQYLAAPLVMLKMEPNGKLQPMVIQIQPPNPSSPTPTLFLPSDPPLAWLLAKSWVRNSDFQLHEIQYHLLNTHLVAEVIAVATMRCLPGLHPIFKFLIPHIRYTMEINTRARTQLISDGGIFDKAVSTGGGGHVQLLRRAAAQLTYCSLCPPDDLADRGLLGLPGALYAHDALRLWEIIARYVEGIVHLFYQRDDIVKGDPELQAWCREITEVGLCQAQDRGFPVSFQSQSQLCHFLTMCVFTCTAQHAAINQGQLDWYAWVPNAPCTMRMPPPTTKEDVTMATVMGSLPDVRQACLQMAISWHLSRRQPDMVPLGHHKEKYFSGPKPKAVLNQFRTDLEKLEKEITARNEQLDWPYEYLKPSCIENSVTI
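Hydroperoxide product was detected by ferrous iron/xylenol orange as the 573 to 405 nm absorbance ratio. Arachidonic acid at 40 uM (final) was turned over for 30 min at room temperature by 150 nM human 12hLO, pH 7.0 Hepes buffer, after 15 min compound preincubation.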
Starred values were filed as active, the others as inactive; ? = inconclusive; . = not tested or not shown; [ ] = remark or other dose. Sampled rows, rich in hits. Any-hit rate of the full collection: about 1.5%. Unless noted, the call rests on the fitted dose curve; in most records, active means well fitted curve in the direction sought with a large enough effect; inconclusive means small, poorly fitted or top-dose-only effect, or another doubt; inactive means no such curve, though single readings can be large; an effect the other way counts as inactive or inconclusive.

SMILES	uPA surface inh	Nrf2 activator	IL2 activator	a7 integrin act	12-LOX inh
O=C(NC1CCCC1)c1ccc2noc(-c3ccc(Cl)cc3)c2c1	.	.	.	.	-29.0%
CN(C)Cc1ccc(-c2cc3c(ccn3Cc3ccncc3)c(N3CCOCC3)n2)cc1	.	.	.	.	5.7%[176 µM]
CCCCn1c(N)c(N(CCOC)C(=O)c2cc(-c3ccc(OC)c(OC)c3)nc3ccccc23)c(=O)[nH]c1=O	10.6%	-0.4%	1.7	4.1%	15.8µM*
Cc1ccc2c(c1)C(=O)C(=O)N2Cc1ccc(Br)cc1	4.47µM*	-1.3%	-0.1	0.0%	?
Cc1cccc(C)c1NC(=S)NC(=O)c1cccc(Cl)c1	.	?	0.3	.	31.6µM*
N=C1S/C(=C\c2ccco2)C(=O)N1c1nccs1	7.94µM*	?	-2.0	-67.9%	0.0%
Nc1ccc(O)c2c1C(=O)c1ccccc1C2=O	?	6.2%	0.6	-9.3%	?
O=C(Nc1ccccc1-c1nc2ccccc2[nH]1)c1ccc(S(=O)(=O)N2CCCCC2)cc1	.	-0.9%	-1.1	7.1%	-24.4%
O=C(Nc1ncc(-c2ccccc2)c2c1OCC2)c1cn[nH]c1	.	.	.	.	2.1%[176 µM]
CN(CC(=O)Nc1cccc(F)c1)C(=O)c1ccc(-c2ccc(Cl)cc2)o1	-4.5%	6.0%	-3.2	11.2µM*	?
CCn1c(CSCc2ccc(Cl)cc2)n[nH]c1=S	-0.1%	0.1%[9.22 µM]	-2.8	7.9%	?
C=C(Br)COc1ccccc1C(N)=O	.	.	.	.	-8.2%
Cc1noc(C)c1COc1ccccc1C(=O)NNC(=O)c1ccc(F)cc1	-3.3%	-0.4%	1.3	3.1%	12.5%
O=C(Nc1ccc(N2CCN(C(=O)c3ccc(Cl)cc3)CC2)cc1)c1ccc([N+](=O)[O-])o1	-8.0%	6.31µM*	0.3	-5.2%	-8.3%
Cc1cc(C)c2c(N)c(C(=O)c3ccc(Br)cc3)oc2n1	-1.3%	1.78µM*	-0.8	11.1%	?
Cc1nc(CCNC(=O)C2CNCCO2)sc1C (configuration not stated)	.	.	.	.	8.91µM*
Cc1nn(-c2ccccc2)c(C)c1[C@@H]1C=C[C@@H](NC(=O)c2ccc(N(C)C)cc2)C1	.	.	.	.	42.9%[176 µM]
COc1cc(/C=N/O)ccc1OCc1ccc(NC(C)=O)cc1	.	.	.	.	4.8%
CCc1c(C)sc(NC(=O)C2CCC2)c1C#N	.	.	.	.	12.6µM*
Oc1ccc2ccccc2c1CNc1ccc(Br)cn1	?	?	0.8	19.5%	-4.3%
CCOc1ccc2c(c1)cc(C(=O)Nc1cccc(C)c1)n2C	.	.	.	.	-27.4%
CC(C)C(C)(C#N)NC(=O)CCc1ccccc1 (configuration not stated)	.	.	.	.	-8.8%
Cc1cc(OCC(=O)OCC(=O)c2ccc3c(c2)CCC3)ccc1Cl	.	.	.	.	1.4%
CCOc1ccc(C(=O)NC(=S)Nc2ccccc2N2CCC(C)CC2)cc1[N+](=O)[O-]	6.8%	0.2%	2.1	3.6%	35.5µM*
S=c1[nH]nc(-c2ccco2)n1/N=C/c1cccc(Cl)c1	-7.5%	12.6µM*	-0.4	20.7%	-9.7%
SMILES	uPA surface inh	Nrf2 activator	IL2 activator	a7 integrin act	12-LOX inh
O=C(NCCc1ccccc1)c1ccc2c(=O)[nH]c3c(C(=O)NCC4CCCO4)sc(=S)n3c2c1 (configuration not stated)	-1.4%	-0.5%	-0.8	-13.7%	?
COc1ccc2c(c1)c1ccc3c(c1n2C)C(=O)C=CC3=O	?	12.4%	-3.0	1.2%	0.708µM*
O=C(OCC(=O)N1CCN(C(=O)c2ccco2)CC1)c1cc(-c2ccco2)nc2ccccc12	.	9.0%	-0.8	-10.7%	4.47µM*
CCNC(=O)[C@@H]1C[C@H](NC(=O)c2ccc[nH]2)CN1C(=O)CCn1cnnn1	.	.	.	.	47.5%
O=C(Nc1ccccc1-c1nc2ccccc2[nH]1)c1ccc(N2C(=O)CCC2=O)cc1	-4.3%	-0.5%	111.4*	9.5%	-7.2%
Cc1cccc(NC(=O)CSc2nnc(NC(=O)CN3CCCCC3)s2)c1	.	.	.	.	22.6%
CC(C)CC(NC(=O)Cn1cnc(C#N)n1)c1ccccc1 (configuration not stated)	.	.	.	.	73.0%
O=C(CCSC1=NCCCN1)c1ccc(F)cc1	1.9%	2.3%	-5.7	-5.5%	44.7µM*
Cc1cc(C(=O)NC2CCCN(Cc3ccc(Cl)cc3)C2)c(C)o1 (configuration not stated)	-0.4%	-0.8%	-1.4	-5.9%	15.8µM*
Cc1csc(NC(=O)c2ccc3ccccc3n2)n1	-12.7%	14.2%	-5.7	-66.5%	14.1µM*
COc1ccccc1-c1cc(-n2ccnc2)ncn1	.	.	.	.	-26.8%
O=C(Cc1ccsc1)N1CCC2(CC1)CC(OCC1CC1)CCO2 (configuration not stated)	.	.	.	.	31.7%
Cc1ccc(-c2cc(-c3ccccc3Cl)c(C#N)c(N)n2)o1	-1.0%	0.7%	-0.7	-27.8%	7.08µM*
Cc1ccc(C(=O)O)cc1NC(=S)NC(=O)c1ccc(-c2ccc(Cl)cc2)o1	-1.3%	-0.5%	-1.8	12.2%	2µM*
Cc1cc(Br)ccc1NC(=O)C1C2CCC(O2)C1C(=O)O (configuration not stated)	-15.2%	0.7%	-0.3	-13.3%	5.01µM*
COc1ccc(CN2CCN(C(=O)c3cccc4ccccc34)CC2)cc1Br	-2.6%	-0.2%	-3.4	-21.4%	0.562µM*
Cc1ccc(/C=C2\CC(C)CC3=C2NC(=S)NC3c2ccc(C)cc2)cc1 (configuration not stated)	1.7%	0.3%	-2.5	-25.2%	?
COc1ccc(NS(=O)(=O)c2cccc(C(=O)Nc3ccccc3C(=O)O)c2)cc1	13.5%	0.0%	1.7	-17.7%	?
CCN(CC)c1ccc(C(=O)OCC(=O)N2CCCC2)cc1	1.1%	1.4%	1.0	5.1%	.
Oc1ccc(C2(c3ccc(O)cc3)CCCC2)cc1	.	.	.	.	35.5µM*
CN(C)CCCNc1cc(O)c2ncccc2c1	3.98µM*	-4.0%	-0.4	.	-22.9%
COc1ccc(-n2ncc3c(N(C)C4CCCCC4)ncnc32)cc1	?	-2.8%	-1.8	4.3%	-5.9%
CCOC(=O)c1nnn(-c2ccc([N+](=O)[O-])cc2[N+](=O)[O-])c1C	8.91µM*	-0.9%	-0.2	-51.0%	?
